Among the data in PubChem BioAssay (NCI) are growth values, retold here.

About 83,000 compounds went through this panel and 20% of them were active in at least one assay; those are over-represented in the sample as a whole.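 Assay: single dose, 48 h. Readout: percent growth (0 = no net growth; negative = cell death). Active: <10.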 Values without a mark were called inactive. Activity calls are given as the source filed them.

This assay concerns MDA-MB-468 breast. The experiment in a line: NCI-60 one-dose screen, 48 h (100 = growth as untreated, 0 = no growth, -100 = all killed). The following applies: 10 µM unless noted.
On to `COc1cc2cc(Oc3ccc(NC(=O)c4ccccc4)cc3)c(C)nc2cc1OC`, for which the growth is 98.4%.
As for `O=C(Nc1cccc(-n2cc(-c3ccncc3)c(-c3ccc(Cl)c(O)c3)n2)c1)Nc1ccc(Cl)c(Cl)c1`, the figure is 2.25% (active).
For `CC[N+](C)(CC)CCO`, the growth was 91.8%.
With `COc1cc(/C=N/n2cnc3oc(-c4ccccc4)cc3c2=N)cc(CN2CCOCC2)c1O` the figure was 83.2%; with `CCCn1nc(C(=O)N(C)Cc2ccccc2)c2c1CCC(N1CCc3ccccc31)C2` (stereo not given), 92.8%; with `Cc1cc(S(=O)(=O)/N=C(\N)n2nc(C)c(C)c2C)c(SCc2ccccc2)cc1Cl`, 66%.
`O=C1c2cc3c(cc2-c2c1c1cc(F)c(F)cc1c(=O)n2CCCn1ccnc1)OCO3`: the growth was -53.6% (active).
With `O=c1ccc2c(ccc3ncccc32)o1` the figure was 107%; with `CS(=O)(=O)Nc1cccc(-c2ccc3ncnc(Nc4ccc(F)c(Cl)c4)c3c2)c1`, -26% (active); with `COc1ccc2c(c1)oc1c3[nH]c4ccccc4c3c3c(c21)C(=O)N(O)C3=O`, -17.7% (active).
As for `COc1ccc(S(=O)(=O)N2CCN(C)CC2)cc1NC(=O)c1[nH]c(C)c2c1CCCCC2=O`, the growth was 39.8%.
With `CCOC(=O)/C(=C\c1ccc2ccccc2c1)P(=O)(OCC)OCC`, the growth is -13.1% (active).
With `Nc1ccccc1NC(=O)c1ccc(CN2CCC/C(=C\c3cccc(Cl)c3)C2=O)cc1` the figure was -10.1% (active); with `COc1cccc(-c2nn(-c3ccccc3)cc2-c2ccnc(NCCCO)c2)c1`, 23.8%; with `Cc1cc(-c2ccccc2)on1`, 109%.
